The whole screen tested about 52,000 compounds, of which about 4,300 (8.3%) were called active. Cut-off read from the data, not from the text of the source: active = survival mostly below about 52% (no sharp cut-off); inactive = mostly above about 56%. What follows is part of a selection rich in actives, with near analogues and random picks from the rest.
system: DeltatarO mutant; assay: growth inhibition of S. aureus wild type versus tarO mutant, primary screen, teichoic acid synthesis inhibitors, RN4220, OD600 (AID 463173); details: OD600, 18 h, active compounds read low, screened at 18.75 µg/mL (by protocol)

Row | Compound | survival
1 | CCOC(=O)c1c(NC(=O)c2ccc(S(=O)(=O)N(C)C)cc2)sc2c1CCN(C)C2 | 75% (inactive)
2 | CCOC(=O)c1[nH]c(Cc2[nH]c(C(=O)OCC)c(C)c2CC(=O)OC)c(CCC(=O)OC)c1C | 70% (inactive)
3 | Cn1c(=O)n(C)c2cc(N3CCOCC3)c(NS(=O)(=O)c3ccc(C(C)(C)C)cc3)cc21 | 81% (inactive)
4 | Cc1ccccc1OCc1cc(=O)n2c(-c3ccccc3)csc2n1 | 69% (inactive)
5 | O=C(NCCc1ccccc1)C1COc2ccccc2C1 (centres undefined) | 37% (active)
6 | O=C(c1ccc2c(c1)N(Cc1ccc(Cl)cc1)C(=O)c1ccccc1S2(=O)=O)N1CCN(Cc2ccccc2)CC1 | 78% (inactive)
7 | CCCOc1ccc(C(=O)Nc2cccc(-c3nc4ccccc4[nH]3)c2)cc1 | 28% (active)
8 | Cc1nn(-c2ccccc2)c(-n2cccc2)c1C(=O)NCCCN1CCN(c2ccccc2F)CC1 | 63% (inactive)
9 | COc1ccc(C2C(C(=O)Nc3ccccc3)=C(C)Nc3c(C(=O)Nc4ccccc4)cnn32)cc1 (centres undefined) | 126% (inactive)
10 | CN1C(=O)SC(Nc2ccccc2)C1=O (centres undefined) | 65% (inactive)
11 | COc1cccc(N2CC(NC(=O)c3ccc(S(=O)(=O)N4CCOCC4)cc3)CC2=O)c1 (centres undefined) | 117% (inactive)
12 | COc1ccc(OCc2nnc(SCC(=O)NCc3ccco3)o2)cc1 | 85% (inactive)
13 | CCN(c1cccc(C)c1)S(=O)(=O)c1nnc(NC(=O)c2ccccc2Cl)s1 | 17% (active)
14 | CCN(CCCNC(=O)c1cc2c(=O)n(CC)c3ccccc3c2s1)c1cccc(C)c1 | 42% (active)
15 | CCc1c(C)nc2nncn2c1NCc1ccc(OC)cc1 | 85% (inactive)
16 | O=C(NCCSCc1cccc(Cl)c1)C1CCN(S(=O)(=O)Cc2ccccc2)CC1 | 63% (inactive)
17 | COc1cc(NC(=O)N2CCC(CN3CCc4ccccc4C3)CC2)cc(OC)c1 | 70% (inactive)
18 | CCOCCc1nn2c(=O)cc(COC(=O)CNC(=O)c3cccc(C)c3)nc2s1 | 70% (inactive)
19 | CC(C)OC(=O)c1cc2c(ccn2C)n1CCC#N | 96% (inactive)
20 | O=C(NCc1cccc(Br)c1)c1cccn1-c1nnc(N2CCCCC2)s1 | 78% (inactive)
21 | Cc1nc2c(C(=O)NCCc3ccccc3)cnn2c(C)c1Cc1c(F)cccc1Cl | 79% (inactive)
22 | Nc1ncnc2nc(SCCO)[nH]c12 | 63% (active)
23 | O=C(COc1ccccc1Cl)Nc1ccc2oc(-c3ccccc3F)nc2c1 | 67% (active)

Row | Compound | survival
24 | Cc1nc2nc(SCC(=O)NCCc3ccc(Cl)cc3)nn2c(C)c1Cc1ccccc1Cl | 99% (inactive)
25 | CCc1ccc(-c2nc(SCC(=O)NCCOC)c(-c3ccc(C)cc3)[nH]2)cc1 | 76% (inactive)
26 | CCc1ccc2occ(CC(=O)Nc3ccc(C)c(C)c3)c2c1 | 102% (inactive)
27 | CCOc1ccc(Oc2nc(NC)nc(N3CCOCC3)n2)nn1 | 99% (inactive)
28 | COc1ccc(NC(=O)COc2ccc(S(=O)(=O)NC3CCCCC3)cc2)c(OC)c1 | 66% (inactive)
29 | Cc1ccc(NC(=O)CSc2nc3c(sc4ccccc43)c(=O)n2CCCC(=O)NC2CCCC2)cc1C | 87% (inactive)
30 | Cc1ccccc1NS(=O)(=O)c1ccc2[nH]cc(C(=O)NC(C)c3ccccc3)c(=O)c2c1 (centres undefined) | 90% (inactive)
31 | O=S1(=O)C=C(Sc2nnnn2-c2ccccc2)c2ccccc21 | 4% (active)
32 | Cc1ccc(S(=O)(=O)Nc2nc3n(n2)C(c2ccc(Cl)cc2)C=C(c2ccccc2)N3)cc1 (centres undefined) | 2% (active)
33 | CCOC(=O)c1ccc(Nc2nc3ccccc3n3c(C)nnc23)cc1 | 67% (inactive)
34 | O=C(Nc1nc2ccccc2n1CCOc1ccccc1Cl)c1ccccc1 | 17% (active)
35 | CCN(c1ccccc1)S(=O)(=O)c1nnc(NC(=O)COc2cccc(C)c2)s1 | 107% (inactive)
36 | COc1ccc(CC(=O)Nc2cc(-c3cn4cccnc4n3)ccc2OC)cc1 | 91% (inactive)
37 | Cc1ccc(CNC(=O)Cn2cc(C(=O)c3ccc(F)cc3)c(=O)c3ccc(C)nc32)cc1 | 52% (active)
38 | COc1ccc(CCNC(=O)CSC2=Nc3ccccc3C3=NC(CCC(=O)NCc4ccccc4)C(=O)N23)cc1OC (centres undefined) | 107% (inactive)
39 | CCOc1ccc(Cn2nnc(C(=O)Nc3ccc(Cl)cc3)c2N)cc1 | 88% (inactive)
40 | COc1cccc(NC(=O)CSc2nc3c([nH]c4ccccc43)c(=O)n2-c2ccccc2)c1 | 76% (inactive)
41 | COc1ccc(-c2cc(C)no2)cc1S(=O)(=O)N1CCOc2ccc(Cl)cc21 | 92% (inactive)
42 | CCOC(=O)c1sc(N2N=C(C)CC2=O)nc1C | 76% (inactive)
43 | CCOCCCNc1nc2cc(OC)c(OC)cc2c2nc(-c3ccccc3)nn12 | 44% (active)
44 | Cc1ccc(N2C(=O)CCSC23C(=O)N(Cc2ccc(F)cc2)c2ccccc23)cc1 (centres undefined) | 90% (inactive)
45 | Cc1cc(C)c2oc(-c3cccc(NC(=O)c4ccco4)c3)nc2c1 | 87% (inactive)
46 | CC(CCc1ccccc1)NC(=O)Cn1c(=O)nc(-c2ccccc2)c2cc(Cl)ccc21 (centres undefined) | 80% (inactive)

Row | Compound | survival
47 | COc1cc(-c2cc3n(C)c(C)c(CCC(=O)O)c(=O)n3n2)cc(OC)c1OC | 94% (inactive)
48 | COc1ccc(C2C=C(c3ccccc3)Nc3nc(NC(=O)/C=C/c4ccc(Cl)cc4)nn32)cc1 (centres undefined) | 53% (inactive)
49 | CCCCCC[N+]1(CCO)CCOCC1 | 81% (inactive)
50 | COc1ccc(CNc2nc3c(c(=O)n(C)c(=O)n3C)n2Cc2ccccc2Cl)cc1 | 65% (inactive)
51 | COc1ccc(Nc2nnc(-c3cc4cc(Cl)ccc4oc3=O)s2)cc1 | 81% (inactive)
52 | Cc1ccc(Cn2cc(C(=O)c3ccc(C)cc3)c(=O)c3ccc(C)nc32)cc1 | 24% (active)
53 | COc1ccc(OC)c2sc(N(Cc3cccnc3)C(=O)c3ccc(C(C)=O)cc3)nc12 | 120% (inactive)
54 | CCOC(=O)c1c(Nc2ccc(OC)cc2)nnc(-c2ccccc2)c1-c1ccccc1 | 7% (active)
55 | Cn1c(=O)c2c(nc(N3CCOCC3)n2Cc2ccc(Br)cc2)n(C)c1=O | 43% (active)
56 | O=C(NCc1ccccc1Cl)c1cc2c(s1)-c1ccccc1SC2 | 65% (inactive)
57 | Nc1nnc(CCN2C(=O)CSC2=O)s1 | 95% (inactive)
58 | CCOC(=O)c1c(SCC(=O)Nc2cccc(C)c2C)nc(=O)[nH]c1C | 67% (inactive)
59 | CN1C(=O)Cc2cc(S(=O)(=O)NCCc3ccccc3)ccc21 | 123% (inactive)
60 | COc1ccc2nc(NC(=O)c3nc(S(=O)(=O)Cc4ccccc4F)ncc3Cl)sc2c1 | 61% (inactive)
61 | Cc1ccc(NC(=O)Cn2c(=O)ccc3cc(S(=O)(=O)N4CCCC4)ccc32)cc1C | 98% (inactive)
62 | CC1CCCN(Cc2c(O)ccc3c(=O)c(-c4ccccc4Cl)c(C(F)(F)F)oc23)C1 (centres undefined) | 43% (active)
63 | CCOc1ccc(CC(=O)NCCc2csc3nc(-c4ccccc4F)nn23)cc1 | 91% (inactive)
64 | N#Cc1cc2c(nc1SCC(=O)N1CCOCC1)CCC2 | 97% (inactive)
65 | COc1cc(S(=O)(=O)N2CCCCC2C)c(OC)cc1Cl (centres undefined) | 114% (inactive)
66 | Cc1ccc(C(=O)Nc2ccccc2)cc1S(=O)(=O)Nc1ccc(Br)cc1 | 6% (active)
67 | O=C(Cn1ncc2ccsc2c1=O)N1CCN(c2ccc(Cl)cc2)CC1 | 78% (inactive)
68 | O=C(Nc1sc2c(c1C(=O)c1ccccc1)CCCC2)c1ccco1 | 73% (inactive)
69 | COc1ccccc1CCNC(=O)c1cccn1-c1nnc(N2CCCCC2)s1 | 95% (inactive)

Row | Compound | survival
70 | O=C(CSc1oc(-c2ccccc2)nc1S(=O)(=O)c1ccccc1)c1ccccc1 | 148% (inactive)
71 | CCN(c1ccc(C)cc1C)S(=O)(=O)c1nnc(NC(=O)c2ccc(F)cc2)s1 | 14% (active)
72 | CCOC(=O)N1CCC(NC(=O)c2ccc3c(c2)N(Cc2ccccc2)C(=O)c2ccccc2S3=O)CC1 (centres undefined) | 57% (inactive)
73 | CCOC(=O)c1c(S(=O)(=O)N2CCC(C(=O)Nc3cccc(C)n3)CC2)c(C)n(C)c1C | 94% (inactive)
74 | COc1ccc(CNC(=O)c2cc(-c3ccc(Br)s3)nc3ccccc23)cc1 | 77% (inactive)
75 | COc1ccc(NC(=O)CSc2nccn2Cc2ccco2)cc1OC | 73% (inactive)
76 | CCSC(=C(C#N)C#N)c1cc2c([nH]1)CCCC2 | 45% (active)
77 | COc1ccccc1CNS(=O)(=O)c1cc(Br)cc2c1N(C(=O)C1CC1)CC2 | 58% (inactive)
78 | Cc1ccccc1Cn1c(C)c(CNCc2ccccc2)c(C(=O)O)c1C | 84% (inactive)
79 | c1ccc(N2CCN(c3ncnc4c3nc3n4CCCCC3)CC2)cc1 | 89% (inactive)
80 | Cc1cccc(C(=O)OCc2cc(=O)n3ccsc3n2)c1 | 84% (inactive)
81 | Cc1ccc(CSc2oc(-c3cccs3)nc2S(=O)(=O)c2ccccc2)cc1 | 65% (inactive)
82 | CCOC(=O)N1CCN(Cc2nc3cc(NC(=O)C(C)C)ccc3n2C(C)C)CC1 | 68% (inactive)
83 | Cc1ccc(CNC(=O)C(NS(=O)(=O)c2cccs2)C(C)C)cc1 (centres undefined) | 61% (inactive)
84 | CC(C)(C)OC(=O)N1CCC(c2c(C(=O)NCCN3CCc4ccccc4C3)cnn2-c2ccc(F)cc2)CC1 | 68% (inactive)
85 | O=C(Nc1ccc(N2CCN(CCOc3ccc(Cl)cc3)CC2)c(C(=O)O)c1)c1ccc(F)cc1 | 20% (active)
86 | Cc1ccc(C2=CC(c3ccc(Cl)cc3)n3nc(-c4ccc(C)cc4)nc3N2)cc1 (centres undefined) | 44% (inactive)
87 | O=C(NCCN1CCOCC1)c1cnn2c(C(F)F)cc(-c3ccccc3)nc12 | 86% (inactive)
88 | COc1ccc(-n2c(C)nnc2SCc2nc(-c3ccc(OC)c(OC)c3)no2)cc1 | 71% (inactive)
89 | Clc1cccc(-n2ncc3c(NCCC4=CCCCC4)ncnc32)c1 | 37% (active)

— PubChem BioAssay AID463173 (ICCB-Longwood Screening Facility, Harvard Medical School, 2010)
